Screening results deposited in PubChem by several laboratories.
PfHsp90 set2 = reduces growth (ATP signal) of yeast expressing P. falciparum Hsp90; 310,000 tested, 0.32% active; AID 504621; S. cerevisiae expressing PfHsp90, BacTiter-Glo ATP, 48 h; yeast lacking PDR1 and PDR3 efflux regulators; inhibition, % at 9.4 µM;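 active = every replicate shows inhibition above about 80%, whatever the replicate mean, limit read from the data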;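 note: 0% = DMSO neutral controls and 100% = 20 µM radicicol positive controls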
NALP3 yeast inh = inhibitors of NALP3 inflammasome in yeast. Yeast reconstituted NLRP3/ASC/caspase-1, beta-gal luminescence, 24 h. inhibition, % at 10 µM. 330,000 tested, 0.39% active. AID 2825;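 active = inhibition of 50% or more; inactive = inhibition below 50%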;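 note: plate controls were induced DMSO wells for no effect and uninduced yeast grown without galactose for full effect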
SKKanGAS inh = SKKanGAS growth inhibition; 300,000 tested, 1.3% active; S. pyogenes SKKanGAS, kanamycin growth, BacTiter-Glo, 6 h; inhibition, % at 7.5 µM;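 active = mean replicate score, as percent of positive control median, at least 50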;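 note: strain carries kanamycin resistance gene driven by streptokinase promoter and grows in 40 µg/ml kanamycin; loss of luminescence reflects streptokinase promoter inhibition or plain growth inhibition; 0% = median of DMSO wells and 100% = positive control at its reference dose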
TIM10 inh = TIM10 yeast growth inhibition; S. cerevisiae TIM10 strain growth, BacTiter-Glo luminescence, 24 h; 330,000 tested, 1.4% active; inhibition, % at 10 µM;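 active = inhibition of 40% or more at the single tested concentration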;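 note: wild-type TIM10 isogenic control strain grown at permissive 25 °C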
tim23-1 inh = growth inhibitors of tim23-1 mutant yeast | S. cerevisiae tim23-1 growth, BacTiter-Glo luminescence, 24 h | inhibition, % at 20 µM | 330,000 tested, 1.3% active | AID 463212;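 active = growth inhibition of the mutant yeast at or above 50%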;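 note: temperature-sensitive mutant grown at 25 °C; plate controls were DMSO-treated mutant yeast for no effect and medium wells lacking yeast for full effect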
tim10-1 inh = tim10-1 yeast growth inhibition; S. cerevisiae tim10-1 ts strain growth, BacTiter-Glo, 24 h; inhibition, % at 20 µM; 330,000 tested, 2.2% active; AID 463190;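 active = inhibition of at least 40%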;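 note: mutant grown at 25 °C; 0% = DMSO wells with yeast and 100% = wells holding no yeast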
* = called active by the depositor; / = no result given. Rows were chosen to be rich in hits. Some 4.6% of all compounds tested hit in one or more screens of this group.

SMILES	PfHsp90 set2	NALP3 yeast inh	SKKanGAS inh	TIM10 inh	tim23-1 inh	tim10-1 inh
O=C(CCNC(=O)C1CCN(S(=O)(=O)c2ccc(F)cc2)CC1)NCCc1ccc(Cl)cc1	-33	16	-1	-7	13	18
COc1ccc(CNC(=O)COC(=O)C(CCSC)NC(=O)c2ccco2)cc1OC (centres undefined)	32	10	/	-3	7	12
O=C(NC(NC(=S)Nc1ccc(Cl)c(Cl)c1)C(Cl)(Cl)Cl)c1ccco1 (centres undefined)	4	17	74*	11	6	17
c1ccc(Nc2nc(N3CCCCC3)nc(N3CCCCC3)n2)cc1	-1	2	84*	15	13	12
CN(C(=O)c1ccc(OC2CCN(C(=O)c3cccnc3)CC2)cc1)C1CCCCC1	-30	7	0	25	9	12
CCC1CCCCN1S(=O)(=O)c1ccc(NC(=O)C2CCN(C(=O)c3ccco3)CC2)cc1 (centres undefined)	1	5	3	-2	15	10
Cc1ccc(O)c(-c2cc(-c3cccc(Br)c3)n[nH]2)c1	105*	5	100*	33	5	-62
C=CCn1c(C)cc(C(=O)CSc2nc3ccccc3c(=O)[nH]2)c1C	100*	22	/	-64	-50	-35
CC(C)N1CCN(Cc2ccc3c(c2)Cc2ccccc2-3)CC1CCO (centres undefined)	/	14	-7	8	12	22
CC(=O)c1ccc(OC(=O)CCc2ccccc2)cc1	24	2	-7	6	24	9
COc1ccc(C#Cc2ccc3c(=O)c4ccccc4n(C)c3c2)cc1	-45	15	76*	21	16	29
CC(C)(C)CC(=O)N1CCC(c2nc3c(nnn3Cc3c(F)cccc3Cl)c(=O)[nH]2)CC1	-2	-4	74*	20	10	12
N#Cc1ccc(CN2CCN(C(=O)CC(NC(=O)c3ccccc3)c3ccccc3)CC2)cc1 (centres undefined)	13	1	0	-3	10	12
Cc1cc(Br)cc2c(C(=O)NCC3CCCO3)cc(-c3ccccc3)nc12 (centres undefined)	/	11	3	1	24	19
Cc1ccc(N(C(=O)Cc2cccs2)C(C(=O)NC2CCCCC2)c2ccccn2)cc1C (centres undefined)	-24	13	7	34	32	24
O=C(Cc1cccc(NC(=O)C2CCN(C(=O)C3CCCCC3)CC2)c1)Nc1cccc(C(=O)N2CCCC2)c1	-2	7	/	9	-3	3
O=C(Nc1nc2ccc(SC(F)F)cc2s1)c1ccc(NS(=O)(=O)c2ccc(F)c(F)c2)cc1	-112	7	114*	8	3	12
NC(=S)NN=C(c1ccc(F)cc1)C1CC1	-1	/	/	/	/	/
Cn1c2ccccc2c(=O)c2ccc(C#Cc3ccc(N)cc3)cc21	-9	14	70*	21	30	27
CC1(C(=O)c2ccccc2)C2c3c(ccc4ccccc34)OC(=O)C21C(=O)N1CCOCC1 (centres undefined)	105*	28	2	-18	-16	-65
C[C@@H]1[C@@H](Sc2ccccc2)CC(=O)O[C@@H]1c1ccc(-c2ccccc2)cc1	7	9	7	0	17	23
COc1ccc(/C=C/C(=O)NC2CC3CCC2C3)cc1 (centres undefined)	-2	11	-3	4	25	5
CC1(N(O)C=C2C=CC(=O)C=C2)CCCCC1=O (centres undefined)	-17	-4	-5	20	12	18
Brc1ccc(C2C3=C(Nc4ncnn42)c2ccccc2OC3c2ccncc2)cc1 (centres undefined)	-32	-17	88*	24	38	35
COc1cc(OC)cc(C(=O)Nc2nc(CC(=O)NCc3ccccc3OC)cs2)c1	/	17	62*	7	31	17
CCCCCCc1cc2cc(-c3nnc(-c4ccccc4O)o3)c(=O)oc2cc1O	-16	-16	98*	36	4	25
Brc1ccc(C2=Nc3cccc4cccc(c34)N2)o1	-20	14	5	15	13	25
CCNC(=O)C1CC(=O)N(CCCc2ccccc2)C(=Nc2ccccc2)S1 (centres undefined)	11	14	17	-6	0	3
C/C(=N\N=C(/N)SC1CC(=O)N(c2ccc(Cl)c(Cl)c2)C1=O)c1cccs1 (centres undefined)	3	9	98*	22	24	-1
Cn1c(=O)n(C)c2cc([N+](=O)[O-])c(N3CCN(S(=O)(=O)c4ccc5ccccc5c4)CC3)cc21	7	17	-3	18	26	21
